{
  "source": "the supplement of paper PMC9950053",
  "note": "Structures can show the parent of a compound that is named as a salt.",
  "data": [
    {"test_system": "Danio rerio larvae (5 dpf)", "test": "1-h baseline activity (% time moving, periods 1-6) minus DMSO control (percentage points); higher = more locomotor activity than DMSO larvae", "conditions": "10 µM; exposure time: 3 h pre-incubation + 3 h imaging", "procedure": "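Wild-type 5 dpf zebrafish larvae (n=48 per drug, 96-well plates, 28.5 °C) were exposed to Tocris FDA-approved library compounds at 10 µM (0.1% DMSO) for 3 h before and 3 h during imaging. Images were taken every 6 s during visual (moving coloured lines) and acoustic stimuli, and larvae were tracked with the DeepLabCut-based Z-LaP Tracker. Each behavioural measure is the treated-group mean minus the DMSO vehicle control mean (n=844), in percentage points. This mapping covers compounds with 4-character plate codes.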", "values": [
      {"smiles": "O=c1[nH]c(=O)n([C@H]2C[C@H](O)[C@@H](CO)O2)cc1C(F)(F)F", "note": "[Trifluorothymidine]", "1-h baseline activity": 0.518},
      {"smiles": "OCCOCCN1CCN(C2=Nc3ccccc3Sc3ccccc32)CC1", "note": "[Quetiapine hemifumarate]", "1-h baseline activity": 9.62},
      {"smiles": "CCCCCCCCc1ccc(CCC(N)(CO)CO)cc1", "1-h baseline activity": -21.1},
      {"smiles": "Brc1c(NC2=NCCN2)ccc2nccnc12", "1-h baseline activity": -17.8},
      {"smiles": "CCc1c2c(nc3ccc(OC(=O)N4CCC(N5CCCCC5)CC4)cc13)-c1cc3c(c(=O)n1C2)COC(=O)[C@]3(O)CC", "1-h baseline activity": -6.2},
      {"smiles": "NC(=O)N1c2ccccc2C=Cc2ccccc21", "note": "[Carbamazepine]", "1-h baseline activity": -4.18},
      {"smiles": "CCOc1ccccc1OCCN[C@H](C)Cc1ccc(OC)c(S(N)(=O)=O)c1", "note": "[Tamsulosin hydrochloride]", "1-h baseline activity": 3.66},
      {"smiles": "CCN(Cc1ccncc1)C(=O)C(CO)c1ccccc1", "note": "(stereo not given) [Tropicamide]", "1-h baseline activity": -5.81},
      {"smiles": "COc1c(C)c2c(c(O)c1C/C=C(\\C)CCC(=O)O)C(=O)OC2", "note": "[Mycophenolic acid]", "1-h baseline activity": 1.89},
      {"smiles": "CC1=Nc2ccc(Cl)cc2S(=O)(=O)N1", "note": "[Diazoxide]", "1-h baseline activity": 7.2},
      {"smiles": "CCN(CC)CCNC(=O)c1c(C)[nH]c(/C=C2\\C(=O)Nc3ccc(F)cc32)c1C", "note": "[Sunitinib malate]", "1-h baseline activity": -14},
      {"smiles": "CCCCCOC(=O)Nc1nc(=O)n([C@@H]2O[C@H](C)[C@@H](O)[C@H]2O)cc1F", "note": "[Capecitabine]", "1-h baseline activity": 6.82},
      {"smiles": "COc1ccc(Cl)cc1C(=O)NCCc1ccc(S(=O)(=O)NC(=O)NC2CCCCC2)cc1", "note": "[Glibenclamide]", "1-h baseline activity": -0.0251},
      {"smiles": "CCCCNc1cc(C(=O)O)cc(S(N)(=O)=O)c1Oc1ccccc1", "note": "[Bumetanide]", "1-h baseline activity": 3},
      {"smiles": "Cc1ccc(O)c([C@H](CCN(C(C)C)C(C)C)c2ccccc2)c1", "note": "[Tolterodine L-tartrate]", "1-h baseline activity": 0.455},
      {"smiles": "Cc1cccc(C)c1OCC(C)N", "note": "(stereo not given) [Mexiletine hydrochloride]", "1-h baseline activity": 3.37},
      {"smiles": "CCCc1nc(C(C)(C)O)c(C(=O)O)n1Cc1ccc(-c2ccccc2-c2nnn[nH]2)cc1", "note": "[Olmesartan]", "1-h baseline activity": 10.4},
      {"smiles": "O=C(O)CCCc1ccccc1", "note": "[Sodium 4-Phenylbutyrate]", "1-h baseline activity": 0.969},
      {"smiles": "C[C@H]1C[C@@H]2[C@H]([C@@H](O)C[C@@]3(C)[C@H]2CC[C@]3(O)C(=O)CO)[C@@]2(C)C=CC(=O)C=C12", "note": "[Methylprednisolone]", "1-h baseline activity": -0.716},
      {"smiles": "CN(C)CCc1c[nH]c2ccc(Cn3cncn3)cc12", "note": "[Rizatriptan benzoate]", "1-h baseline activity": -3.79},
      {"smiles": "CC(C)c1nc(CN(C)C(=O)N[C@H](C(=O)N[C@@H](Cc2ccccc2)C[C@H](O)[C@H](Cc2ccccc2)NC(=O)OCc2cncs2)C(C)C)cs1", "note": "[Ritonavir]", "1-h baseline activity": -4.53},
      {"smiles": "Cc1cccc(CN2CCN(C(c3ccccc3)c3ccc(Cl)cc3)CC2)c1", "note": "(stereo not given) [Meclizine dihydrochloride]", "1-h baseline activity": 20.8},
      {"smiles": "Nc1ccn([C@@H]2O[C@H](CO)[C@@H](O)C2(F)F)c(=O)n1", "note": "[Gemcitabine hydrochloride]", "1-h baseline activity": -7.23},
      {"smiles": "Nc1nc2c(ncn2COCCO)c(=O)[nH]1", "note": "[Acyclovir]", "1-h baseline activity": -2.63},
      {"smiles": "CCCN(CCc1cccs1)[C@H]1CCc2c(O)cccc2C1", "note": "[Rotigotine hydrochloride]", "1-h baseline activity": -27},
      {"smiles": "COC(=O)C1=C(C)NC(C)=C(C(=O)OC(C)C)C1c1cccc2nonc12", "note": "(stereo not given) [Isradipine]", "1-h baseline activity": -3.08},
      {"smiles": "NC(=O)c1ncn([C@@H]2O[C@H](CO)[C@@H](O)[C@H]2O)n1", "note": "[Ribavirin]", "1-h baseline activity": 1.15},
      {"smiles": "CCOc1cc(CC(=O)N[C@@H](CC(C)C)c2ccccc2N2CCCCC2)ccc1C(=O)O", "note": "[Repaglinide]", "1-h baseline activity": 4.99},
      {"smiles": "CC(=O)O[C@H]1C(=O)[C@@]2(C)[C@H]([C@H](OC(=O)c3ccccc3)[C@]3(O)C[C@H](OC(=O)[C@H](O)[C@@H](NC(=O)c4ccccc4)c4ccccc4)C(C)=C1C3(C)C)[C@]1(OC(C)=O)CO[C@@H]1C[C@@H]2O", "note": "[Taxol]", "1-h baseline activity": 1.47},
      {"smiles": "CC(C)CN(C[C@@H](O)[C@H](Cc1ccccc1)NC(=O)O[C@H]1CO[C@H]2OCC[C@H]21)S(=O)(=O)c1ccc(N)cc1", "note": "[Darunavir]", "1-h baseline activity": 10.3},
      {"smiles": "CN1CCN2c3ncccc3Cc3ccccc3C2C1", "note": "(stereo not given) [Mirtazapine]", "1-h baseline activity": 11.7},
      {"smiles": "CCCCC1=NC2(CCCC2)C(=O)N1Cc1ccc(-c2ccccc2-c2nnn[nH]2)cc1", "note": "[Irbesartan]", "1-h baseline activity": 1.48},
      {"smiles": "Cc1ccc(-c2cc(C(F)(F)F)nn2-c2ccc(S(N)(=O)=O)cc2)cc1", "note": "[Celecoxib]", "1-h baseline activity": -5.62},
      {"smiles": "CC(C)C(=O)OCC(=O)[C@@]12O[C@H](C3CCCCC3)O[C@@H]1C[C@H]1[C@@H]3CCC4=CC(=O)C=C[C@]4(C)[C@H]3[C@@H](O)C[C@@]12C", "note": "[Ciclesonide]", "1-h baseline activity": -10.2},
      {"smiles": "COc1ccc(-c2ccc3cc(C(=O)O)ccc3c2)cc1C12CC3CC(CC(C3)C1)C2", "note": "[Adapalene]", "1-h baseline activity": -1.21},
      {"smiles": "CC(C)Nc1cccnc1N1CCN(C(=O)c2cc3cc(NS(C)(=O)=O)ccc3[nH]2)CC1", "note": "[Delavirdine mesylate]", "1-h baseline activity": -4.01},
      {"smiles": "CC(C)[C@H]1CC[C@H](C(=O)N[C@H](Cc2ccccc2)C(=O)O)CC1", "note": "[Nateglinide]", "1-h baseline activity": 3.52},
      {"smiles": "CC(c1cc2ccccc2s1)N(O)C(N)=O", "note": "(stereo not given) [Zileuton]", "1-h baseline activity": -1.65},
      {"smiles": "CCCCC(=O)N(Cc1ccc(-c2ccccc2-c2nnn[nH]2)cc1)[C@H](C(=O)O)C(C)C", "note": "[Valsartan]", "1-h baseline activity": 3.3},
      {"smiles": "CCOC(=O)c1ncn2c1CN(C)C(=O)c1cc(F)ccc1-2", "note": "[Flumazenil]", "1-h baseline activity": 1.03}
    ]}
  ]
}
